# Data from PubChem BioAssay AID1345083 (National Center for Advancing Translational Sciences (NCATS), 2018).
# Out of some 94,000 compounds screened, about 6,200 (6.6%) were called active. About 31% were inconclusive and are not listed. The sample holds actives, similar compounds and a random draw of the others, so the mix is not that of the screen. Calls come from the whole dose curve; as a rule, active = well fitted inhibition curve with a large enough effect; inconclusive = small, poorly fitted or top-dose-only effect; inactive = flat fitted curve, though single readings scatter.
# Test: Cytotoxic Profiling in HEK 293 Cell Line of Diverse Libraries Using Quantitative High-Throughput Screening; note: nearly all actives have a fitted effect of over 60% in size
# Conditions: HEK 293 viability, ATP luminescence (CellTiter-Glo), 48-72 h; series mostly up to 115 µM; activity change, negative = cytotoxicity: at the top concentration
# Method in brief: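 HEK 293 seeded at 250 cells/well receive compound via pintool. After 48 or 72 hr at 37 degree Celsius, 5% CO2 and 95% humidity, CellTiter-Glo is dispensed and luminescence read following 10 min at room temperature.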
# % is set by controls: 0 for no effect and ±100 for the full control effect; potency is the fitted concentration of half-maximal effect.
SMILES,"activity change, negative = cytotoxicity",Potency,outcome
CC1(C(=O)NCc2ccc3c(c2)OCO3)CCc2cnc(NCc3ccccc3)nc21 (configuration not stated),–,70.8 µM (active),–
N#Cc1ccc(CN2CCC[C@H]2c2nc(-c3ccc(F)cn3)no2)cc1,-15.4% [at 172 µM] (inactive),–,–
CC1=C[C@@H](CN(C)CCc2ccccn2)[C@H](C(C)C)C[C@H]1Cc1nnc(-c2ccccc2F)o1,–,44.7 µM (active),–
COc1ccc(OC)c(NC(=O)C2CCN(c3cc(C(F)(F)F)ncn3)CC2)c1,–,–,inactive
O=C(NCCc1cnccn1)c1coc(COc2cccc(C(F)(F)F)c2)n1,-2.53% (inactive),–,–
COc1cccc(C(=O)N2C(C(=O)NC3CC3)COC23CCN(C(=O)c2ccc(F)cc2)CC3)c1 (configuration not stated),–,–,inactive
O=C(c1ccc(Cl)cc1)N1CCCC(n2cc(-c3nc(-c4ccccc4)no3)nn2)C1 (configuration not stated),–,35.5 µM (active),–
CNC(=O)c1cc(C)nc2onc(C3CCCN3C(=O)c3ccccc3OC)c12 (configuration not stated),0.24% (inactive),–,–
CCOc1ccc(C(=O)N2CCCC(c3noc(COC)n3)C2)cc1 (configuration not stated),–,–,inactive
O=C(C1CCC1)N1CCC(Cc2nc(-c3cccnc3)n[nH]2)C1 (configuration not stated),6.91% (inactive),–,–
Cc1nc(CCNS(=O)(=O)Cc2cccc(Cl)c2)no1,3.75% (inactive),–,–
CC(=O)N1CCN(c2cc(-c3noc([C@@H]4CCCN4Cc4ccccc4)n3)ccn2)CC1,–,70.8 µM (active),–
COc1ccc2cc(-c3[nH]ncc3CN3CCN(c4cccc(C)n4)CC3)ccc2c1,–,20 µM (active),–
COCCN(C)Cc1ccc(CC2CCN(C(=O)C3(c4ccc(OC)cc4)CC3)CC2)cc1,–,39.8 µM (active),–
COCCC(=O)N1C[C@@H](COC)[C@H](c2nc(C)no2)C1,-16.4% (inactive),–,–
COc1ccc(NC(=O)c2ccc3c(c2)N(S(C)(=O)=O)CC3)cc1OC,-25% (inactive),–,–
O=C(CCn1ccn2nc3c(c2c1=O)CCCC3)Nc1ccc(F)cc1Cl,-2.23% (inactive),–,–
COc1ccc(CN2C[C@H](O)C[C@H]2c2nc(-c3ccc4c(c3)OCO4)no2)c(OC)c1OC,-15.4% (inactive),–,–
Cc1ccc(C2Cn3cnc(C(=O)N4CCC(C(=O)NCCC(C)C)CC4)c3CO2)cc1 (configuration not stated),10.4% (inactive),–,–
COc1ccc2[nH]c(C(=O)N[C@@H]3CN(S(C)(=O)=O)C[C@H]3CN(C)C)cc2c1,3.78% (inactive),–,–
COCCN1C(=O)c2ccccc2C(C(=O)NC2CC2)C12CCCCC2 (configuration not stated),-7.97% (inactive),–,–

SMILES,"activity change, negative = cytotoxicity",Potency,outcome
CN1CCN([C@@H]2[C@H](O)[C@H](CO)O[C@@H]2CNS(=O)(=O)c2ccccc2)CC1,-0.985% (inactive),–,–
O=[N+]([O-])c1cccc(-c2noc([C@@H]3C[C@@H](O)CN3Cc3cccc(OC(F)(F)F)c3)n2)c1,–,–,inactive
CC(C)Cc1cc(CNc2nc(C(C)(C)C)nc3c2cnn3C)no1,–,35.5 µM (active),–
OC1(CN2CCC(CCn3cccn3)CC2)CNCCOC1 (configuration not stated),-5.79% (inactive),–,–
CSc1cccc(NC(=O)N[C@H]2C[C@@H](C(=O)N[C@@H](CCCNC(=O)CC(C)(C)C)C(N)=O)N(C(=O)CC(C)(C)C)C2)c1,-17.2% (inactive),–,–
COCC(=O)N[C@H]1CC(C)(C)[C@@H]2C[C@@](C)(O)CC[C@]12CCC(=O)N1CCN(c2ccccc2OC)CC1,-24.2% (inactive),–,–
COc1ccc(CN2CCC3(CC2)Cc2ccccc2CNC3=O)cn1,-2.09% (inactive),–,–
COCCC(=O)NCC1Cn2cccc2C(=O)N1Cc1ccccc1 (configuration not stated),-20.1% (inactive),–,–
Fc1ccccc1-c1n[nH]c2c1CN(Cc1cccc3c1OCO3)CC2,–,44.7 µM (active),–
CN(CCc1ccccn1)[C@@H]1[C@H](O)[C@H](CO)O[C@@H]1CNC1CCOCC1,-6.2% (inactive),–,–
Nc1nc(C2CC(NC(=O)CCc3nc4ccc(F)cc4[nH]3)C2)cc(=O)[nH]1 (configuration not stated),-11.3% (inactive),–,–
O=C(NC1CCCN(c2ccc3nnc(C4CC4)n3n2)C1)c1ccc(Cl)nc1 (configuration not stated),-24.6% (inactive),–,–
Cc1nn(CCC#N)c(C)c1[C@@H]1C=C[C@@H](NS(=O)(=O)c2ccccc2)C1,-9.74% [at 172 µM] (inactive),–,–
COCCNC(=O)CN1C(=O)NC2(CCC(C(C)(C)C)CC2)C1=O (configuration not stated),-19.9% (inactive),–,–
CC(C)c1ccc(N2C(=O)N[C@@H]3CCN(C(=O)c4ccc(C(C)(C)C)cc4)[C@@H]3C2=O)cc1,–,79.4 µM (active),–
COc1ccccc1C(O)c1nc(Nc2ccc(C(F)(F)F)cc2)n[nH]1 (configuration not stated),–,89.1 µM (active),–
O=C(CCn1ccn2nc3c(c2c1=O)CCCC3)Nc1ccc(Cl)c(C(F)(F)F)c1,–,44.7 µM (active),–
CN(CCc1ccccn1)[C@@H]1[C@H](O)[C@H](CO)O[C@@H]1CNS(=O)(=O)c1cccs1,3.52% (inactive),–,–
COc1ccc(S(=O)(=O)N2CCc3c(C(=O)NCCc4ccccn4)cccc32)cc1,–,44.7 µM (active),–
O=C1Nc2ccc(-c3ccccc3)cc2C(=O)N2C[C@H](O)C[C@@H]12,-41.1% [at 172 µM] (inactive),–,–
COCC1CN(C2CCC2)CC12CCN(C(=O)CCc1ccccc1)CC2 (configuration not stated),–,31.6 µM (active),–

SMILES,"activity change, negative = cytotoxicity",Potency,outcome
COc1ccc(-c2ccccc2CN)cc1,-3.51% [at 172 µM] (inactive),–,–
COc1ccc(C)cc1NC(=O)Cn1nc2n(c1=O)CCCC2,1.29% (inactive),–,–
O=C(c1cccs1)C1CCCN(C(=O)COc2ccc(F)cc2F)C1 (configuration not stated),-46.5% (inactive),–,–
CN1C[C@@H](NC(=O)COc2ccccc2)C[C@H]1c1nc(-c2ccc3c(c2)OCO3)no1,–,100 µM (active),–
CCOc1cc(=O)n2c(c1C(=O)NCc1cccc(Cl)c1)CCCC2,-25.7% (inactive),–,–
COCCNC(=O)[C@@H]1C[C@H](Oc2ccccc2)CN1C(=O)c1ccccn1,-0.692% (inactive),–,–
O=[S+]([O-])(Nc1cccnc1)c1ccc2c(c1)OCCN(Cc1cscn1)C2,-16.3% [at 172 µM] (inactive),–,–
CCN(CC)C(=O)N1CCCC(c2nc(CCOCC3CCOCC3)no2)C1 (configuration not stated),-24% (inactive),–,–
Cc1ccc(NC(=O)N2CC[C@H]3C(=O)NCCCCCN(Cc4cccnc4)[C@@H]3C2)cc1C,-11.9% (inactive),–,–
O=S(=O)(c1ccccc1)N1CCN(c2ccnc3ccnn23)CC1,–,–,inactive
CC(=O)N1CCC(NC[C@@H]2C=C(C)[C@H](Cc3nc4ccccc4n3C)C[C@H]2C(C)C)CC1,-23.7% (inactive),–,–
O=C(C[C@@H]1CCNC[C@@H]1Cc1cc(-c2ccc(F)cc2)on1)NCCN1CCOCC1,-4.57% [at 172 µM] (inactive),–,–
O=C(NCC1CC1)C1CCCN(C2CCN(Cc3ccncc3)CC2)C1 (configuration not stated),-7.71% (inactive),–,–
O=c1n(CCN2CCN([S+](=O)([O-])c3ccccc3)CC2)nc2n1CCCC2,-11.1% (inactive),–,–
CCNC(=O)N1C[C@@H]2OCC(=O)N(Cc3ccc(F)cc3)[C@@H]2C1,-7.12% [at 172 µM] (inactive),–,–
COc1ccc(-n2nc(-c3ccccc3)n(CC(=O)N(C)CC(C)C)c2=O)cc1,-13.5% (inactive),–,–
O=C(COc1ccc(F)cc1)N1CCC2(CC1)NCCc1c2[nH]c2ccccc12,–,44.7 µM (active),–
COCCN1C(=O)[C@@H]2C[C@@H](CN2C(=O)Nc2ccccc2)Oc2ccccc21,-6.62% [at 172 µM] (inactive),–,–
O=C1CCN(C(=O)[C@@H](Cc2ccccc2)NS(=O)(=O)c2cccc3cccnc23)CCOCCN1,1.59% (inactive),–,–
CC1(C)[C@H](Cc2cc(-c3ccccc3)on2)C[C@@H]1NS(C)(=O)=O,–,89.1 µM (active),–
